We go through 57 compounds from PubChem BioAssay AID1851 (National Center for Advancing Translational Sciences (NCATS), 2009).

The structures appear in SMILES notation. The whole screen tested about 16,000 compounds, of which about 5,800 (36%) were called active. Not shown: some 23% with an inconclusive outcome. The list shows a part of the results. Values without a mark were called inactive. Calls follow the shape of the dose curve; as a rule, active = well fitted curve in the direction sought with a large enough effect; inconclusive = small, poorly fitted or top-dose-only effect, or effect the other way; inactive = no such curve, though single readings can be large or run the other way. Peptide text beside a SMILES is read from it.

One may read the AC50 as the midpoint of the concentration-response curve, whichever way the signal moves.
% is scaled to controls: 0 for no effect and ±100 for the full control effect.

The target of this assay is Cytochrome P450 2C19 (Homo sapiens) (UniProt P33261). As to the kind of experiment: Cytochrome panel assay with activity outcomes. The following applies: recombinant CYP, pro-luciferin dealkylation, luminescence, p450-cyp2c19; series mostly up to 57.1 µM; activity, negative = inhibition: at the top concentration.
Sequence of Cytochrome P450 2C19 (Homo sapiens) (P33261 whole entry, looked up): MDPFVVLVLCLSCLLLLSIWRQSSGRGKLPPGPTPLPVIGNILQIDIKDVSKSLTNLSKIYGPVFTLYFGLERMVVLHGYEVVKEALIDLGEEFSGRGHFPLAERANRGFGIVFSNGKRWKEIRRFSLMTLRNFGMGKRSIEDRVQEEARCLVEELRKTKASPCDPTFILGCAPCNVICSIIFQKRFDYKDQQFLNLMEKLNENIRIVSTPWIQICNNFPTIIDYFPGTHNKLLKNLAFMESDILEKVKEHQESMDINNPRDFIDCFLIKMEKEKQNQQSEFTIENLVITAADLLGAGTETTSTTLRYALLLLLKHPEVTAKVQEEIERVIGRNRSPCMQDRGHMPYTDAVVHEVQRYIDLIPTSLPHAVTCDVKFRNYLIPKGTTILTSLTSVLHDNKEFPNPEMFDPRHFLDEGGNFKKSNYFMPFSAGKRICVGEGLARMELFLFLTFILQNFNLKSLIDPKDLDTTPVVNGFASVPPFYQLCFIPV
Regarding `CC(C)(C)C(=O)Nc1ccnc(-c2cccnc2)n1`, the AC50 was 2.24 µM (active).

With `COC(=O)[C@@]1(Cc2ccccc2)[C@@H]2C(=CC(=O)[C@H]2CC(=O)C(=O)N(C)C)CN1C(=O)c1ccccc1`, the “activity, negative = inhibition” value was -21.7%.

In the case of `COc1ccc(OC)c(Nc2nc(-c3sc(NC(=O)c4ccccc4)nc3C)cs2)c1`, the AC50 was 6.31 µM (active).

As to `O=C(Nc1cc2c(oc1=O)CCCC2=O)c1ccc(Cl)cc1`, the AC50 is 22.4 µM (active).

With `CC(=O)NC(Cc1ccc(F)cc1)C(=O)O` (configuration not stated), the “activity, negative = inhibition” value is 28.5%.

Turning to `Cc1nnsc1SCC(=O)O`, the “activity, negative = inhibition” value is -5.67%.

`Cn1nc(C(F)(F)F)c(C(=O)Nc2ccc(F)cc2F)c1Sc1ccc(C(F)(F)F)cc1`: the AC50 was 0.631 µM (active).

On to `COc1ccc2ccccc2c1/C=C\C(=O)c1ccccc1`, for which the AC50 is 0.316 µM (active).

With `COc1cc(N=C(N)N=C(N)N)c2ncccc2c1`, the activity, negative = inhibition is 36.7% [at 11.4 µM].

On to `NCC[C@H](O)C(=O)N[C@H]1C[C@@H](N)[C@@H](O[C@H]2O[C@@H](CN)[C@@H](O)[C@@H](O)[C@@H]2O)[C@@H](O)[C@@H]1O[C@H]1O[C@@H](CO)[C@@H](O)[C@@H](N)[C@@H]1O`, for which the activity, negative = inhibition was 8.94% [at 25.6 µM].

In the case of `Cc1nnsc1SC(C)C(=O)O` (configuration not stated), the “activity, negative = inhibition” value was -14.3%.

For `COc1ccccc1CN1CCCC2(CCN(C(=O)c3cnccn3)CC2)C1`, the AC50 entry is “inactive”.

Regarding `CCOC(=O)C(C)(C)[C@H](O)C(C)C`, the activity, negative = inhibition was 3.67% [at 11.4 µM].

With `CSc1ccc(CNc2ccc(Cl)cc2)cc1`, the AC50 is 0.02 µM (active).

On to `COc1cc(CNC2CCCC2)cc(Cl)c1OCc1ccccc1Cl`, for which the AC50 was 2.24 µM (active).

With `COCCn1c(=O)c(-c2cccc(C#N)c2)nc2cnc(N(C)C)nc21`, the “activity, negative = inhibition” value is -3.96%.

In the case of `CCCc1cc2c(cc1NC(=O)c1ccccc1C)OCO2`, the AC50 is 0.178 µM (active).

As to `Cc1nc2ncnn2c(C)c1CCC(=O)Nc1ccc(S(=O)(=O)N2CCCCCC2)cc1`, the “activity, negative = inhibition” value is -27.7%.

As for `CC(C)(CO)Cc1cc(C(C)(C)C)c(O)c(C(C)(C)C)c1`, the AC50 is 25.1 µM (active).

As for `O=S(=O)(c1ccccc1)N1CCC2(CC1)CN(Cc1ccccc1)C2`, the “activity, negative = inhibition” value is -18.1%.

As for `CC(=O)OCC(=O)[C@@]1(O)CC[C@@H]2[C@H]3CCC4=CC(=O)CC[C@]4(C)[C@]3(F)[C@@H](O)C[C@@]21C`, the “activity, negative = inhibition” value is -0.851% [at 25.6 µM].

On to `O=S(=O)(NCc1cn2ccsc2n1)c1ccc(Oc2ccccc2)cc1`, for which the AC50 is 10 µM (active).

With `CC(/C=C/c1ccccc1)=N/NC(=O)CNC(=O)c1ccc2c(c1)OCO2`, the “activity, negative = inhibition” value is -24.7%.

`COc1cc(N)c(Cl)cc1C(=O)CCC1CCN(CCNS(C)(=O)=O)CC1`: the AC50 is 10 µM (active).

In the case of `Cn1c(C(=O)O)c(CC(=O)NCc2cccnc2)c2ccccc21`, the “activity, negative = inhibition” value was 4.63%.

Consider `O=C(c1cccc(F)c1)N1CCC2(CC1)CCN(c1cccc(-c3ccccc3)c1)CC2`, for which the “activity, negative = inhibition” value is -26.8%.

As for `CC(C)(C=O)Cc1cc(C(C)(C)C)c(O)c(C(C)(C)C)c1`, the “activity, negative = inhibition” value was -36%.

For the compound `O=c1c(-c2ccc(O)cc2)coc2cc(O)ccc12`, the AC50 is 10 µM (active).

Take `O=C(/C=C\c1ccc2c(c1)OCO2)c1ccc(F)cc1`: the AC50 is 1 µM (active).

As for `COc1ccc(C2C(C#N)=C(N)N(Nc3ccccc3)C3=C2C(=O)CC(C)(C)C3)cc1C` (configuration not stated), the AC50 was 2.24 µM (active).

`O[C@H](C[C@@H]1CCCCN1)c1ccc2c(c1)oc1ccccc12`: the activity, negative = inhibition was -14.6% [at 11.4 µM].

`CCn1c(/C=C2/C(=O)N(C)c3ccccc32)nc2ccccc2c1=O`: the AC50 is 15.8 µM (active).

With `Nc1ccc(-c2ccc(Nc3cc(S(=O)(=O)O)c(N)c4c3C(=O)c3ccccc3C4=O)cc2)c(S(=O)(=O)O)c1`, the activity, negative = inhibition is -36% [at 11.4 µM].

With `COc1ccc(S(=O)(=O)N2CCN(CC(=O)Nc3cccc(F)c3)CC2)cc1`, the half-maximal activity concentration (AC50) was 4.47 µM (active).

`CC(=O)CC(=O)[C@@]1(O)CC[C@@H]2[C@@H]3C=C(C)C4=CC(=O)CC[C@@H]4[C@H]3CC[C@]21C`: the AC50 is 5.01 µM (active).

Consider `Cc1ccccc1C(=O)N1CCN(c2ccc([N+](=O)[O-])c(NCc3ccco3)c2)CC1`, for which the AC50 is 3.16 µM (active).

On to `Cc1cc(O)c(/C=N/Nc2cccc(Cl)c2)c(=O)o1`, for which the AC50 is 3.16 µM (active).

On to `CC(=O)N[C@@H](CC(=O)O)C(=O)N[C@@H](CCC(=O)O)C(=O)O` (Ac-Asp-Glu-OH), for which the AC50 entry is “inactive”.

In the case of `Cn1c(=O)c(-c2cc(F)cc(F)c2)nc2cnc(Oc3ccccc3)nc21`, the “activity, negative = inhibition” value was -42.9%.

For the compound `C[C@@]12CCC(=O)C=C1CC[C@H]1[C@H]3CC[C@](O)(C(=O)CO)[C@]3(C)CC(=O)[C@@H]12`, the “activity, negative = inhibition” value was -11.1% [at 25.6 µM].

Turning to `Clc1ccc(CSC2=NCCN2)cc1Cl`, the activity, negative = inhibition was -10.9% [at 11.4 µM].

Turning to `O=C(O)[C@@H](O)[C@@H](O)[C@H](O)[C@H](O)CO`, the “activity, negative = inhibition” value was 2.53% [at 11.4 µM].

Take `CC(=O)NS(=O)(=O)c1ccc(NC(=S)NC(=O)c2ccco2)cc1`: the “activity, negative = inhibition” value was 7.63%.

Consider `CN(C)c1ccc(-c2cc(N(C)Cc3ccco3)ncn2)cc1`, for which the AC50 was 10 µM (active).

As for `Clc1ccc(-n2nnnc2CN2CCOCC2)cc1`, the AC50 was 11.2 µM (active).

Consider `O=C1C2C3C=CC(C2C(=O)N1CN1CCOCC1)C1C2C(=O)N(CN4CCOCC4)C(=O)C2C31` (configuration not stated), for which the activity, negative = inhibition was 22.1% [at 11.4 µM].

Take `CC(=O)NNC(=O)C(O)(c1ccccc1)c1ccccc1`: the “activity, negative = inhibition” value is 9.3%.

As for `O=C(NCCOC12CC3CC(CC(C3)C1)C2)c1cccc(Br)c1`, the AC50 was 0.891 µM (active).

For `C=CC(C)(C)c1[nH]c2ccccc2c1C1=C(O)C(=O)C(c2c[nH]c3c(CC=C(C)C)cccc23)=C(O)C1=O`, the AC50 was 1.26 µM (active).

Take `CCOC(=O)c1ccc(NC(=O)CC2NCCNC2=O)cc1` (configuration not stated): the “activity, negative = inhibition” value is 19.3%.

As for `CCN1CCCC1Cn1cnc2c([nH]c3ccc(C)cc32)c1=O` (configuration not stated), the “activity, negative = inhibition” value is -42.8%.

Take `CCn1c(C)c(/C=N/Nc2nc3ccccc3s2)c2ccccc21`: the AC50 was 3.16 µM (active).

In the case of `O=c1[nH]c2ccccc2c2ccccc12`, the “activity, negative = inhibition” value was -30.4%.

With `Clc1ccc(-c2noc(CN3CCCCC3)n2)cc1`, the AC50 was 1.58 µM (active).

For the compound `COc1ccc(/C=C2\SC(=O)N(CCNC(=O)C3CC(=O)N(c4ccccc4)C3)C2=O)cc1` (configuration not stated), the AC50 is 14.1 µM (active).

As to `O=C(c1csnn1)N1CCC2(CC1)CCN(c1ccccc1)CC2`, the “activity, negative = inhibition” value is -19.6%.

For the compound `CN1CC[C@@]2(CCCN(C(=O)c3cccn3C)C2)C1`, the “activity, negative = inhibition” value is 12.9%.
